HT1080 IDH1KD tx = HT-1080 IDH1 knockdown cell toxicity (counter line) | hit rate 2% among 360,000 | HT-1080 IDH1 knockdown viability, ATP luminescence, 48 h | AID 686971 | Potency, µM (series often up to 46.1 µM), for inactives: at the highest dose activity, negative = toxicity, usual class: cytotoxic;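 further: 0% = DMSO wells and -100% = cell-free medium wells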
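After a 2 h attachment period, IDH1KD HT-1080 cells took pin-transferred compound for 48 h at 37 °C; ATP-based luminescence after 10 min room-temperature reagent incubation reported viability.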
HT1080NT lethal = kills 2HG-producing HT-1080-NT fibrosarcoma cells; Potency, µM (doses to about 46.1 µM), for the others: at the top dose activity, negative = less viability, actives largely listed as cytotoxic; HT-1080-NT fibrosarcoma viability, CellTiter-Glo ATP luminescence, 48 h; AID 686970; hit rate 1.6% among 360,000;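 further: NT is the 2HG producing partner of a matched IDH1 knockdown line; 0% = DMSO-treated cells and -100% = media-only wells without cells; nearly all actives have a fitted effect of over 55% in size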
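Fibrosarcoma NT cells, 750 per well in 5% FBS RPMI, were exposed to compound for 48 hours. Viability: CellTiter-Glo luminescence.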
KB-V1 MDR tox = KB-V1 MDR subline cytotoxicity; KB-V1 MDR cells viability, CellTiter-Glo, 72 h; Potency, µM (doses to about 46.1 µM), actives largely listed as cytotoxic; hit rate 3.4% among 400,000; AID 1347076; further: on the % scale 0 is the no-effect control and ±100 the full control effect; nearly all actives have a fitted effect of over 60% in size
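Compound-treated KB-V1 multidrug-resistant cells, 72 h, 37 degrees C; viability by CellTiter-Glo. Fitted qHTS curves give the values.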
SW480 rereplic = inducers of DNA re-replication in SW480 colon cancer cells | hit rate 1.8% among 340,000 | SW480 DNA re-replication, Hoechst DNA content imaging, 48 h | Potency, µM (series often up to 46.1 µM), without a hit: top-dose re-replication activation, actives largely listed as activators; further: % of control where 0% means no effect; nearly all actives have a fitted effect of over 55% in size
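Readout is total intensity of Hoechst-stained nuclei, excited at 405 nm and collected at 500-530 nm. Compound treatment lasted 48 hr at 37 C in 5% CO2 before staining.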
MCF10A rereplic = induces DNA re-replication in MCF 10a normal breast cells; Potency, µM (doses to about 46.1 µM), for inactives: at the top dose activity, positive = re-replication, actives largely listed as activators; AID 624296; MCF 10A DNA re-replication, Hoechst nuclear intensity, 48 h; hit rate 2.9% among 350,000; further: % of control where 0% means no effect; nearly all actives have a fitted effect of over 50% in size
KB-3-1 cytotox = kills parental KB-3-1 adenocarcinoma cells; KB-3-1 viability, CellTiter-Glo ATP luminescence, 72 h; Potency, µM (highest dose often 46.1 µM), hits mostly cytotoxic; AID 1347075; hit rate 1.4% among 400,000; further: on the % scale 0 is the no-effect control and ±100 the full control effect; nearly all actives have a fitted effect of over 60% in size
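Screening of KB-3-1 cells (DMEM, 10% FBS, phenol-red free) ran from lowest to highest compound concentration; after 72 h at 37 °C viability was read luminescently and curves fitted.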
An asterisk follows results filed as active; i = inactive; u = inconclusive; x = no result given; [ ] = remark or other dose. A selection: hits, their analogues and other compounds. The true share with any hit is near 8%. The call rests on the fitted dose curve; in most records, active means well fitted curve in the direction sought with a large enough effect; inconclusive means small, poorly fitted or top-dose-only effect, or another doubt; inactive means no such curve, though single readings can be large; an effect the other way counts as inactive or inconclusive. Potency means the concentration at half of the fitted maximal effect.

SMILES	HT1080 IDH1KD tx	HT1080NT lethal	KB-V1 MDR tox	SW480 rereplic	MCF10A rereplic	KB-3-1 cytotox
CC(C)OC(=O)CSc1nc(N)c(C#N)c(-c2cccs2)c1C#N	-15.9%	u	20.6µM*	u	u	i
CCN(CC)CCCNC(=O)C1CCC(CNS(=O)(=O)c2c(C)cc(C)cc2C)CC1 (centres undefined)	-10.2%	-11.7%	i	-6.6%	20.6µM*	i
Cc1ccccc1OCC(=O)Nc1ccc(C(=O)OCc2cc(=O)n3ccsc3n2)cc1	x	x	u	x	x	i
COc1ccc(OCc2cccc(C(=O)O)c2)cc1	u	u	18.4µM*	-3.3%	-2.1%	u
CCOC(=O)C1CCCN(C(=S)Nc2ccc(C)cc2C)C1 (centres undefined)	9.8%	-0.2%	14.6µM*	0.7%	0.0%	i
O=C(CCN1C(=O)C2C3C=CC(C3)C2C1=O)N1CCN(c2ccccn2)CC1 (centres undefined)	0.0%	-4.4%[9.24 µM]	i	7.0%	1.0%	i
CCN(CC)CCNC(=O)c1ccc(NC(=O)Cc2ccc(OC)c(S(=O)(=O)N3CCOCC3)c2)cc1	5.4%	-0.4%	i	-5.0%	-8.1%	i
Cn1cccc1Cc1nnc(SCC(=O)Nc2ccc(F)cc2)n1-c1ccc(F)cc1	1.3%	6.5%	i	21.1%	-1.0%	i
CCCCNS(=O)(=O)c1cc(-c2nn(C)c(=O)c3ccccc23)ccc1C	u	-20.4%	u	u	1.8%	16.4µM*
Cc1cc(C(=O)COc2ccccc2[N+](=O)[O-])c(C)n1C1CC1	-10.7%	-25.1%	u	0.1%	-46.2%	i
Cc1cccc(-c2nc(=S)c3c(n2Cc2ccco2)CCCC3)c1	-8.4%	-3.4%	i	u	16.4%	i
COc1cc2c(cc1OC)C(COc1cc(C)cc(C)c1)N(C(=O)COc1ccccc1)CC2 (centres undefined)	x	x	i	x	x	u
N#Cc1ccccc1NC(=O)C1SC(=Nc2ccccc2)C(C(=O)Nc2ccc(Cl)cc2)=C1N (centres undefined)	-5.4%	-22.0%	6.51µM*	1.7%	u	5.17µM*
Cc1ccccc1-c1nc(CN2CCC(C(=O)NCc3ccc(F)cc3)CC2)c(C)o1	x	x	i	x	x	i
COc1ccc(N(CC(=O)Nc2ccccc2SC)S(C)(=O)=O)cc1OC	-1.3%	2.3%	i	-2.1%	0.9%	i
O=S1(=O)C=C(Sc2nc3cc(Cl)ccc3o2)c2ccccc21	5.17µM*	5.17µM*	u	u	u	u
CC1C=CCC2C(=O)N(c3cccc(C(=O)N4CCN(c5ccc(F)cc5)CC4)c3)C(=O)C12 (centres undefined)	-3.2%	5.1%	18.4µM*	1.1%	3.2%	i
Cc1cc(O)c(Oc2cc(C)cc(O)c2O)c(O)c1	u	u	i	18.4µM*	30.4%	i
CC(N)c1csc(NC(=O)Nc2cccc(C(F)(F)F)c2)n1 (centres undefined)	23.1µM*	18.4µM*	i	x	x	i
CCOC(=O)c1cc(-c2ccccc2)n(CCC(=O)N2CCN(c3ccccc3OC)CC2)c1C	-16.9%	-11.2%	u	6.9%	u	i
OCC1OC([S-])[C@H](O)C(O)C1O.[Au+] (some centres undefined)	x	x	x	-1.9%	29.9µM*	x
COc1ccc(Oc2nc(C)cc(C)c2S(=O)(=O)c2ccc(C)cc2)cc1	-13.3%	7.4%	20.6µM*	-73.5%	9.8%	i
COc1ccc(CCC(=O)N2CCN(S(=O)(=O)c3ccc4ccccc4c3)CC2)cc1	-15.8%	-11.7%	i	11.6%	3.5%	i
CC1(C)Cc2ccccc2-c2nnc(SCC(=O)Nc3nc4ccccc4s3)n21	5.5%	1.1%	3.26µM*	-2.7%	2.4%	u
NC(c1csc(NC(=O)Nc2cccc(Cl)c2)n1)c1ccccc1Cl (centres undefined)	u	u	i	x	x	i
SMILES	HT1080 IDH1KD tx	HT1080NT lethal	KB-V1 MDR tox	SW480 rereplic	MCF10A rereplic	KB-3-1 cytotox
CC(=O)Nc1ccc(Nc2nc(Nc3ccc(Cl)cc3)nc(N3CCOCC3)n2)cc1	x	x	i	x	x	i
Cc1ccc(NS(=O)(=O)c2ccc3nc(-c4ccccc4)[nH]c3c2)cc1Cl	x	x	i	x	x	u
O=C(c1ccccc1)c1ccc(N2CCOCC2)cc1	18.8%	17.4%	i	-4.4%	2.9%	i
COc1ccc(NC(=O)CSc2ccccn2)cc1OC	3.4%	6.0%	i	0.1%	13.2%	i
Cc1ccccc1Nc1nnc(-c2ccc(C)c(S(=O)(=O)NCC3CCCO3)c2)c2ccccc12 (centres undefined)	x	x	i	x	x	i
Cc1ccc(NC(=O)CSc2ccccc2NC(=O)c2cccc(Cl)c2)cc1Cl	11.6%	2.6%	u	x	3.4%	i
CCC(NC(=O)c1cccc(Cn2cc([N+](=O)[O-])cn2)c1)c1ccc(C(C)C)cc1 (centres undefined)	u	-19.9%	7.31µM*	20.1%	25.8%	u
Oc1ccc(N=Nc2ccc3c(c2)OCCO3)c2cccnc12	1.3µM*	u	u	0.1%	25.8%	u
Cc1ccc2c(c1)c1c(c(=O)n(-c3ccccc3)c(=O)n1CC(=O)NCCC1=CCCCC1)n2C	x	x	i	x	x	i
CCOc1ccccc1N1CCN(C(=O)C2c3ccccc3Oc3ccccc32)CC1	18.4µM*	u	14.6µM*	16.4µM*	6.51µM*	13µM*
Cc1cc(O)c2c(c1)OC1(C)CCC3C(C)(C)CCCC34COC2C14 (centres undefined)	x	x	x	2.3%	u	x

Compound activity deposited in PubChem BioAssay by National Center for Advancing Translational Sciences (NCATS).
